From the supplement of paper PMC7057948, “A genome-wide approach for identification and characterisation of metabolite-inducible systems” (Nature Communications, 2020)

These molecules were tested on XdhR/P_H16_RS05055 xanthine biosensor (pEH154) (assay: relative induction of RFP reporter vs primary effector; higher = stronger activation). Conditions: inducer concentration 5 mM; 6 h; Cupriavidus necator H16; minimal medium + 0.4% gluconate.
Protocol: (§1)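 Orthogonality screen of 21 primary inducers against 21 transcription factor/inducible promoter–mRFP biosensors in C. necator H16 in minimal medium, robotic 96-well format, 5 mM inducer, 30 °C. OD-normalised RFP fluorescence was read 6 h later and expressed as relative induction (%) = 100 × (FL compound − FL uninduced)/(FL primary inducer − FL uninduced); mean of n=4. Cognate pairs (100% by definition) omitted.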

Point of comparison: `Nc1ccccc1C(=O)C[C@H](N)C(=O)O` [L-kynurenine], “relative induction of RFP reporter” value -0.483%. Against it:
- NCCC(=O)O [β-alanine] — lower, -0.793%
- O=C(O)C(=O)c1ccccc1 [phenylglyoxylate] — lower, -1.19%
- O=C(O)CS(=O)(=O)O [sulfonatoacetate] — higher, -0.434%
- CC(=O)C(C)O (stereo not given) [acetoin] — lower, -0.695%
- N[C@@H](Cc1ccc(O)cc1)C(=O)O [L-tyrosine] — lower, -1.38%
- OC1OC[C@H](O)[C@H](O)[C@H]1O (mixture of isomers) [L-arabinose] — higher, -0.221%
- O=C(O)C(O)C(O)C(=O)O (stereo not given) [tartrate] — higher, -0.458%
- O=C(O)c1ccccc1 [benzoate] — lower, -0.493%
- O=C(O)c1ccccc1O [salicylate] — higher, -0.278%
- C=C(CC(=O)O)C(=O)O [itaconate] — higher, -0.326%
- O=C(O)C1CCCCC1 [cyclohexane-1-carboxylate] — higher, 0.127%
- O=C(O)c1ccc(O)c(O)c1 [3,4-dihydroxybenzoate] — lower, -0.547%
- O=CO [formate] — higher, -0.347%
- N[C@@H](Cc1ccccc1)C(=O)O [L-phenylalanine] — lower, -1.38%
- O=C(O)CCO [3-hydroxypropanoate] — lower, -0.715%
- C=CC(=O)O [acrylate] — higher, -0.215%

Each molecule was assayed on heterologous L-rhamnose-inducible system in the same assay as above. Conditions: inducer concentration 5 mM; 6 h; Cupriavidus necator H16; minimal medium + 0.4% gluconate.
Protocol: as §1

Point of comparison: `N[C@@H](Cc1ccccc1)C(=O)O` [L-phenylalanine], “relative induction of RFP reporter” value 0.00514%. Against it:
- NCCC(=O)O [β-alanine] — lower, 0.0016%
- O=C(O)C(=O)c1ccccc1 [phenylglyoxylate] — lower, -0.00891%
- O=C(O)CS(=O)(=O)O [sulfonatoacetate] — higher, 0.0242%
- CC(=O)C(C)O (stereo not given) [acetoin] — lower, -0.0013%
- N[C@@H](Cc1ccc(O)cc1)C(=O)O [L-tyrosine] — higher, 0.00824%
- O=c1[nH]c(=O)c2nc[nH]c2[nH]1 [xanthine] — higher, 0.0204%
- OC1OC[C@H](O)[C@H](O)[C@H]1O (mixture of isomers) [L-arabinose] — higher, 0.00935%
- O=C(O)C(O)C(O)C(=O)O (stereo not given) [tartrate] — higher, 0.0177%
- O=C(O)c1ccccc1 [benzoate] — lower, -0.0138%
- O=C(O)c1ccccc1O [salicylate] — higher, 0.019%
- C=C(CC(=O)O)C(=O)O [itaconate] — higher, 0.00546%
- O=C(O)C1CCCCC1 [cyclohexane-1-carboxylate] — lower, -0.00651%
- O=C(O)c1ccc(O)c(O)c1 [3,4-dihydroxybenzoate] — higher, 0.0186%
- O=CO [formate] — higher, 0.0165%
- O=C(O)CCO [3-hydroxypropanoate] — lower, 0.00446%
- Nc1ccccc1C(=O)C[C@H](N)C(=O)O [L-kynurenine] — lower, -0.00942%
- C=CC(=O)O [acrylate] — lower, 0.000569%
